Here are results for nine compounds from PubChem BioAssay (NCI).

Molecules are shown by their SMILES. Compounds without any hit were thinned out: in the full panel of roughly 79,000, 15% have a hit. Values without a mark were called inactive. Activity calls are given as the source filed them. No stated cut-off is given here; in the data, active means growth inhibition above about 70%; inactive means the rest.

A short description of assay [1]: NCI Yeast Anticancer Drug Screen. Data for the rad50 strain (AID 155).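 Further: 0% = growth of vehicle-only cultures of the same strain.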 To be noted: S. cerevisiae rad50 strain growth inhibition, hits give high values. In a few lines:
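Growth of the mutant yeast was measured after compound exposure and referenced to vehicle-treated cultures.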

The nature of assay [2]: NCI Yeast Anticancer Drug Screen. Data for the mec2-1 strain (AID 157). To be noted: S. cerevisiae mec2-1 strain, hits give high values. The essentials: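 Mutant yeast (mec2-1) grown with compound; growth inhibition relative to vehicle control reported.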
Assay [3] is described as follows: NCI Yeast Anticancer Drug Screen. Data for the sgs1 mgt1 strain (AID 161).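 Further: 0% = growth of cultures given vehicle only.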 To be noted: S. cerevisiae sgs1 mgt1 strain, hits give high values. In a few lines: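 This yeast growth screen uses a strain with defined DNA-repair lesions; compound-treated growth is compared with vehicle-treated growth.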
Assay [4] in a line: NCI Yeast Anticancer Drug Screen. Data for the cln2 rad14 strain (AID 165).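 Further: 0% = growth equal to vehicle treated cultures.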 To be noted: S. cerevisiae cln2 rad14 strain, hits give high values. In a few lines: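 Readout is yeast growth inhibition versus vehicle-treated controls, using a strain with cln2 and rad14 alterations exposed to compound.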
A short description of assay [5]: NCI Yeast Anticancer Drug Screen. Data for the bub3 strain (AID 167). To be noted: S. cerevisiae bub3 mutant strain, hits give high values. In a few lines: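 Whole-cell yeast assay. The mutant strain was incubated with compounds, and growth inhibition was determined by comparison with vehicle-treated cells.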
A short description of assay [6]: NCI Yeast Anticancer Drug Screen. Data for the mlh1 rad18 strain (AID 175). To be noted: S. cerevisiae mlh1 rad18 strain growth inhibition, hits give high values. The essentials:
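Genetically defined yeast (DNA repair-deficient) exposed to compounds; growth inhibition determined relative to vehicle.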

[7] abbreviates: at 5.0 µM (retest, dose inferred, filed as 0.5).
Setting [8] is: at 50.0 µM (retest, dose inferred, filed as 5.0).

As to `CC1C=CC(C)C2C(=O)C3C(C)C=CC(C)C3C(=O)C12` (configuration not stated), the growth inhibition in assay [1] (setting [7]) is 0%; in assay [1] (setting [8]), -7%; in assay [1] (at 50.0 µM) it was -10.3%; in assay [2] (setting [7]), 6%; in assay [2] (setting [8]) it was 14%; in assay [2] (at 50.0 µM), -6.45%. The growth inhibition in assay [3] (setting [7]) was -1%; in assay [3] (setting [8]) it was 9%; in assay [3] (at 50.0 µM), 3.65%; in assay [4] (setting [7]), 18%; in assay [4] (setting [8]), 23%; in assay [4] (at 50.0 µM) it was 38.5%. The growth inhibition is -12% in assay [5] (setting [7]); 0% in assay [5] (setting [8]); 18.9% in assay [5] (at 50.0 µM); 1% in assay [6] (setting [7]); -7% in assay [6] (setting [8]); 8.9% in assay [6] (at 50.0 µM).
As to `O=C(CNc1cccc([N+](=O)[O-])c1)Nn1c(-c2ccccc2)nc2ccccc2c1=O`, the growth inhibition in assay [1] (setting [7]) was 2%; in assay [1] (setting [8]), 30%; in assay [1] (at 50.0 µM), 55.5%; in assay [2] (setting [7]), -3%; in assay [2] (setting [8]), 17%; in assay [2] (at 50.0 µM), 18.4%. Moreover, the growth inhibition is 3% in assay [3] (setting [7]); 21% in assay [3] (setting [8]); 62.7% in assay [3] (at 50.0 µM); 12% in assay [4] (setting [7]); 35% in assay [4] (setting [8]); 38.6% in assay [4] (at 50.0 µM). In addition, the growth inhibition is -18% in assay [5] (setting [7]); 9% in assay [5] (setting [8]); 54.6% in assay [5] (at 50.0 µM); 7% in assay [6] (setting [7]); 41% in assay [6] (setting [8]); 76.7% (active) in assay [6] (at 50.0 µM).
Regarding `CC1C(CCC(=O)O)OC2CC3C4CCC5CC(O)CCC5(C)C4CCC3(C)C21` (configuration not stated), the growth inhibition in assay [1] (setting [7]) is 4%; in assay [1] (setting [8]), 56%; in assay [1] (at 50.0 µM) it was 82.3% (active); in assay [2] (setting [7]), 7%; in assay [2] (setting [8]) it was 96% (active); in assay [2] (at 50.0 µM), 90% (active). The growth inhibition in assay [3] (setting [7]) was 22%; in assay [3] (setting [8]), 89% (active); in assay [3] (at 50.0 µM), 95.5% (active); in assay [4] (setting [7]), 8%; in assay [4] (setting [8]) it was 90% (active); in assay [4] (at 50.0 µM), 93.7% (active). Further, the growth inhibition in assay [5] (setting [7]) is 4%; in assay [5] (setting [8]), 66%; in assay [5] (at 50.0 µM), 86.4% (active); in assay [6] (setting [7]), 16%; in assay [6] (setting [8]), 91% (active); in assay [6] (at 50.0 µM) it was 85.3% (active).
Turning to `CCOC(=O)c1[nH]cnc1/N=N/c1nc(O)c(C#N)[nH]1`, the growth inhibition in assay [1] (setting [7]) is 8%; in assay [1] (setting [8]), 98% (active); in assay [1] (at 50.0 µM), -5.65%; in assay [2] (setting [7]) it was 3%; in assay [2] (setting [8]), 99% (active); in assay [2] (at 50.0 µM), 9.8%. Also, the growth inhibition in assay [3] (setting [7]) was -13%; in assay [3] (setting [8]), 99% (active); in assay [3] (at 50.0 µM), 6%; in assay [4] (setting [7]) it was 6%; in assay [4] (setting [8]), 99% (active); in assay [4] (at 50.0 µM), 0.85%. Further, the growth inhibition in assay [5] (setting [7]) is -4%; in assay [5] (setting [8]) it was 99% (active); in assay [5] (at 50.0 µM), 1.55%; in assay [6] (setting [7]), -6%; in assay [6] (setting [8]) it was 99% (active); in assay [6] (at 50.0 µM), -1.95%.
Regarding `O=C1CC2(CCCC2)C(=O)N1c1ccc(N2C(=O)CC3(CCCC3)C2=O)cc1`, the growth inhibition is 3% in assay [1] (setting [7]); -10% in assay [1] (setting [8]); -11.8% in assay [1] (at 50.0 µM); -3% in assay [2] (setting [7]); -12% in assay [2] (setting [8]); 6.95% in assay [2] (at 50.0 µM). Also, the growth inhibition is -1% in assay [3] (setting [7]); -7% in assay [3] (setting [8]); -22.4% in assay [3] (at 50.0 µM); -5% in assay [4] (setting [7]); -7% in assay [4] (setting [8]); 44.1% in assay [4] (at 50.0 µM). Moreover, the growth inhibition in assay [5] (setting [7]) is 0%; in assay [5] (setting [8]) it was -4%; in assay [5] (at 50.0 µM), -0.9%; in assay [6] (setting [7]), 1%; in assay [6] (setting [8]), -5%; in assay [6] (at 50.0 µM), -11.7%.
Turning to `CCCCCCCCCCCCCCCC(=O)NCC[N+](C)(CC)CC`, the growth inhibition in assay [1] (setting [7]) was -32%; in assay [1] (setting [8]) it was 0%; in assay [1] (at 50.0 µM), 57.4%; in assay [2] (setting [7]), -6%; in assay [2] (setting [8]) it was -11%; in assay [2] (at 50.0 µM) it was 27.4%. Also, the growth inhibition is -4% in assay [3] (setting [7]); 30% in assay [3] (setting [8]); 72.2% (active) in assay [3] (at 50.0 µM); 1% in assay [4] (setting [7]); -15% in assay [4] (setting [8]); 17.9% in assay [4] (at 50.0 µM). Moreover, the growth inhibition in assay [5] (setting [7]) is 2%; in assay [5] (setting [8]), 19%; in assay [5] (at 50.0 µM), 10.5%; in assay [6] (setting [7]), -8%; in assay [6] (setting [8]) it was 7%; in assay [6] (at 50.0 µM), 29.5%.
As for `O=C1/C(=C/c2ccc(F)cc2)CNC/C1=C\c1ccc(F)cc1`, the growth inhibition is 12% in assay [1] (setting [7]); 44% in assay [1] (setting [8]); 79.2% (active) in assay [1] (at 50.0 µM); 5% in assay [2] (setting [7]); 36% in assay [2] (setting [8]); 84.8% (active) in assay [2] (at 50.0 µM). In addition, the growth inhibition in assay [3] (setting [7]) is -2%; in assay [3] (setting [8]) it was 31%; in assay [3] (at 50.0 µM) it was 79.2% (active); in assay [4] (setting [7]), 35%; in assay [4] (setting [8]), 43%; in assay [4] (at 50.0 µM), 70.6% (active). The growth inhibition in assay [5] (setting [7]) was -11%; in assay [5] (setting [8]) it was 37%; in assay [5] (at 50.0 µM) it was 79.8% (active); in assay [6] (setting [7]) it was 16%; in assay [6] (setting [8]), 53%; in assay [6] (at 50.0 µM), 85.5% (active).
For the compound `O=C1/C(=C/c2ccc(Cl)cc2)CSC/C1=C\c1ccc(Cl)cc1`, the growth inhibition in assay [1] (setting [7]) is 23%; in assay [1] (setting [8]), 37%; in assay [1] (at 50.0 µM), 2.35%; in assay [2] (setting [7]) it was 12%; in assay [2] (setting [8]), 37%; in assay [2] (at 50.0 µM), 4%. Besides, the growth inhibition was 19% in assay [3] (setting [7]); 53% in assay [3] (setting [8]); 9.35% in assay [3] (at 50.0 µM); 18% in assay [4] (setting [7]); 34% in assay [4] (setting [8]); -2.2% in assay [4] (at 50.0 µM). Further, the growth inhibition in assay [5] (setting [7]) is 25%; in assay [5] (setting [8]), 62%; in assay [5] (at 50.0 µM), 5.55%; in assay [6] (setting [7]) it was 16%; in assay [6] (setting [8]) it was 42%; in assay [6] (at 50.0 µM), -9.1%.
For the compound `Cc1c[nH]c(=O)n(CC(=O)C2CCC3C4CCC5=CC(=O)CCC5(C)C4CCC23C)c1=O` (configuration not stated), the growth inhibition is 11% in assay [1] (setting [7]); 30% in assay [1] (setting [8]); 48.2% in assay [1] (at 50.0 µM); 0% in assay [2] (setting [7]); -11% in assay [2] (setting [8]); 43.6% in assay [2] (at 50.0 µM). In addition, the growth inhibition is -1% in assay [3] (setting [7]); 26% in assay [3] (setting [8]); 47.4% in assay [3] (at 50.0 µM); -1% in assay [4] (setting [7]); 4% in assay [4] (setting [8]); 46.6% in assay [4] (at 50.0 µM). For the same compound, the growth inhibition was 0% in assay [5] (setting [7]); 17% in assay [5] (setting [8]); 41.1% in assay [5] (at 50.0 µM); 1% in assay [6] (setting [7]); 20% in assay [6] (setting [8]); 43.3% in assay [6] (at 50.0 µM).
